PubChem BioAssay
Values without a mark were called inactive. Active and inactive are the calls of the source.

biological target: Homeobox protein Hox-A13 (Mus musculus) (UniProt Q62424); test: inhibitors of HoxA13-DNA binding, primary screen, biochemical, fluorescence polarization, labeled oligonucleotide (AID 1185); conditions: 15 min, higher = more signal, called active from +8 up or from −8 down
Sequence (Q62424 whole entry, looked up): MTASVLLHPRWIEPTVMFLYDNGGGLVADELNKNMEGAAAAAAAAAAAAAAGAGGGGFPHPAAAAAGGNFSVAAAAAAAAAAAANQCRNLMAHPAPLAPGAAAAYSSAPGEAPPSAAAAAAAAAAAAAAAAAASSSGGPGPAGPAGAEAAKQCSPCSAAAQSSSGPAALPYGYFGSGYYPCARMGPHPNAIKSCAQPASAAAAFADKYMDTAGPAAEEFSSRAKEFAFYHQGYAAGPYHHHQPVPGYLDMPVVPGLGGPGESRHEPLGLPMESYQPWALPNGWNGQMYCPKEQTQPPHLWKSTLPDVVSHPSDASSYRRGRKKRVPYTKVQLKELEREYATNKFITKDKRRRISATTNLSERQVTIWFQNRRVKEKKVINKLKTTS

Compound	z-score
CC(C)c1ccc(NN2C(C(O)C(C)c3ccccc3)C=CC3C(=O)N(c4ccccc4)C(=O)C32)cc1 (stereo not given)	-2.2
CC(C)C[C@@H]1NC(=O)[C@@H]2C[C@H](C(=O)NCCCCCCNC(=O)CS)[C@H](c3ccc(O)cc3)N2C1=O	-2.01
COC(=O)Cn1c(C(=O)N(C)C)cc2c1C[C@H]1CN(C(=O)c3ccccc3)[C@@](Cc3ccccc3)(C(=O)OC)[C@@H]21	-4.29
COCCOC(=O)N1C(=O)[C@@]2(c3cc(C#CCC(C(=O)OC)C(=O)OC)ccc31)[C@H](c1ccc(O)cc1)N1[C@H](c3ccccc3)[C@H](c3ccccc3)OC(=O)[C@H]1[C@@H]2C(=O)N1CCc2cc(OC)c(OC)cc2C1	-1.37
Cc1ccc(S[C@]2(C(=O)NCc3ccccc3)CC(=O)N(Cc3ccccc3C(F)(F)F)[C@@H]2c2ccc(CO)cc2I)cc1	-2.23
O=C1C2C=CC(C(O)C3CCCCC3)N(Nc3ccccc3F)C2C(=O)N1c1ccccc1 (stereo not given)	0.182
CC[C@H]1C2=C3C(CC[C@H]4C(OCc5ccc(F)cc5C(F)(F)F)OC[C@](C)([C@@H]34)N(C(=O)OC(C)(C)C)C2)C(COC(C)=O)C1COC(C)=O (stereo not given in full)	-3.07
CC1CC/C=C\[C@H]2OC34C=CCN(CCN5CCOCC5)C(=O)[C@H]3N(C(CO)C(C)C)C(=O)[C@@H]4C2C(=O)O1 (stereo not given in full)	-7
COC(=O)C[C@H]1O[C@]2(C(=O)N(C)c3ccccc32)[C@@H](C)[C@@H]1[Si](C)(C)c1ccccc1	-7.09
O=C1O[C@@H](c2ccccc2)[C@@H](c2ccccc2)N2[C@@H](c3ccc(OCCO)cc3)[C@]3(C(=O)Nc4ccc(C#CC5=CCCCC5)cc43)[C@@H](C(=O)Nc3nc4ccccc4s3)[C@H]12	-15.3 (active)
CCCCN1CC=CC23O[C@@H]4/C=C\CCCOC(=O)C4[C@H]2C(=O)N(CCCCCCO)[C@@H]3C1=O (stereo not given in full)	-4.71
COC(=O)[C@@]1(Cc2ccc(F)cc2)[C@H]2c3cc(C(=O)N(C)C)n(CCF)c3C[C@H]2CN1C(=O)c1ccccc1	-5.09
CCc1cccc(NC(=O)O[C@H]2[C@H](OC(=O)Nc3ccccc3-c3ccccc3)[C@H](OC(=O)Nc3ccccc3-c3ccccc3)[C@@H](OC)O[C@@H]2CO)c1	-1.39
C=C(COC)C(=O)CC[C@H](OC(C)=O)c1ccccc1OCCO	-3.78
COC(=O)C(CC#Cc1ccc2c(c1)[C@]1(C(=O)N2)[C@H](c2ccc(OCCO)cc2)N2[C@H](c3ccccc3)[C@H](c3ccccc3)OC(=O)[C@H]2[C@@H]1C(N)=O)C(=O)OC	-1.34
COc1ccc([Si](C)(C)[C@H]2[C@H](CC(=O)N(CCO)Cc3ccccc3)O[C@@]3(C(=O)N(Cc4cccc(N5CCCCC5=O)c4)c4ccccc43)[C@@H]2C)cc1	-0.38
COCCCNC(=O)[C@@]1(Cc2ccccc2I)c2ccccc2C(=O)N(Cc2ccccc2C(F)(F)F)[C@H]1c1ccc(CO)cc1	-4.3
CC[C@@H](O[Si](C#C[Si](C(C)C)(C(C)C)C(C)C)(C(C)C)C(C)C)c1cn([C@H](C)c2ccccc2)nn1	0.0519

Compound	z-score
COCCOC(=O)N1C(=O)[C@@]2(c3cc(C#CCC(C(=O)OC)C(=O)OC)ccc31)[C@H](C(=O)N1CCc3cc(OC)c(OC)cc3C1)[C@H]1C(=O)O[C@H](c3ccccc3)[C@H](c3ccccc3)N1[C@@H]2c1ccccc1OCCO	0.96
CCCNC(=O)[C@@]1(Sc2ccc(C)cc2)CC(=O)N(Cc2cc(C(F)(F)F)cc(C(F)(F)F)c2)[C@@H]1c1ccc(CO)cc1	-0.323
Cc1ccc(S[C@]2(C(=O)NCc3ccccc3)CC(=O)N(Cc3ccccc3Cl)[C@@H]2c2ccc(CO)cc2)cc1	-2.65
CC1(C)OB(/C=C\CC(OC(=O)c2ccncc2)c2ccccc2)OC1(C)C (stereo not given)	-3.16
COc1cc(Cc2cc3c(c(-c4ccccc4)n2)[Si](C(C)C)(C(C)C)OC3)cc(OC)c1OC	-0.497
C=CCOC(=O)[C@H]1[C@@H]2C(=O)O[C@@H](c3ccccc3)[C@@H](c3ccccc3)N2[C@@H](c2ccc(OCCOC(=O)[C@@H]3C[C@@H]4C(=O)N[C@@H](Cc5ccccc5)C(=O)N4[C@@H]3c3ccc(O)cc3)cc2)[C@]12C(=O)Nc1ccc(I)cc12	0.703
CC1C2C(CCCO)=CC(C3C(=O)N(C(N)=O)C(=O)C23)N1Cc1cccc(OC(F)(F)F)c1 (stereo not given)	-7.99
COC(=O)[C@@]1(Cc2ccccc2)[C@H]2c3cc(C(=O)N(C)C)n(Cc4nc5ccccc5[nH]4)c3C[C@H]2CN1C(=O)c1ccccc1	-1.6
CO[C@H]1O[C@H](CO)[C@@H](OC(=O)Nc2cccc(F)c2)[C@H](OC(=O)Nc2ccc3c(c2)OCO3)[C@@H]1OC(=O)Nc1ccc2c(c1)OCO2	-6.1
O=C1C2C=CC(C(O)c3ccccn3)N(Nc3ccc([N+](=O)[O-])cc3)C2C(=O)N1c1ccccc1 (stereo not given)	-5.58
CC(C)N1C(=O)[C@@]2(Cc3ccccc31)c1ccccc1C(=O)N(Cc1ccccc1C(F)(F)F)[C@H]2c1ccc(CO)cc1	-0.791
CN1C2C=C(c3ccc(CO)cc3)C(C3C(=O)N(C(N)=O)C(=O)C32)C1C1CC1 (stereo not given)	-6.63
CC(C)C[C@@H]1NC(=O)[C@@H]2C[C@H](C(=O)NCCCCCNC(=O)CS)[C@H](c3ccc(O)cc3)N2C1=O	-0.472
CN(C)CCCCNC(=O)[C@H]1C[C@H]2C(=O)N[C@@H](CCCCN(C)C)C(=O)N2[C@H]1c1ccc(O)cc1	0.0335
CCOC(=O)C[C@H]1[C@H](OC(=O)c2ccccc2-c2ccccc2)[C@@H](NC(=O)CC(C)C)c2cc(OCCCO)ccc2N1C(=O)c1ccccc1	-4.48
CCCCCCc1nc(-c2ccc(OC)nc2)c(C)c2c1[Si](C(C)C)(C(C)C)OC2	0.384
COCCCNC(=O)[C@]1(Cc2ccccc2CN=[N+]=[N-])N=C(c2ccc(OCCCO)cc2)O[C@@H]1c1ccccc1N=[N+]=[N-]	-0.994
